{"source": "PubChem BioAssay (NCI)", "note": "“And” between values parts separate entries of the source, which are not always exact repeats. Identical values can stand only once. This is part of a sample that, as a whole, favours compounds with a hit. Of some 83,000 tested, about 20% had one in any assay.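 48-hour exposure, single concentration, 96-well plates; percent growth endpoint where 0 means no net growth. Active: below 10.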 The source made the active and inactive calls."}
{"system": "HL-60(TB) leukemia", "test": "NCI-60 one-dose screen, 48 h (100 = growth as untreated, 0 = no growth, -100 = all killed)", "conditions": "10 µM unless noted"}
{"smiles": "COc1ccc(OC)c(NC(=O)c2cc(S(=O)(=O)N3CCc4ccccc43)ccc2OC)c1", "growth": "107% (inactive)"}
{"smiles": "OCCOCCN(Cc1ccccn1)Cc1cc(I)cc(I)c1O", "growth": "63.3% (inactive)"}
{"smiles": "Cn1c2ccccc2c2nn(C(=O)c3ccccc3)c(=O)nc21", "growth": "110% (inactive)"}
{"smiles": "c1ccc2c(CC3=NCCN3)cccc2c1", "growth": "107% (inactive) and 103% (inactive)"}
{"smiles": "Cc1sc2c(c1C)c(=O)nc1c(-c3nc4ccccc4s3)n[nH]n12", "growth": "98.3% (inactive)"}
{"smiles": "CC1OS(=O)OC1C", "note": "(stereo not given)", "growth": "96.3% (inactive) and 89.9% (inactive)"}
{"smiles": "CCCCCCCC(=O)SCC/C=C/[C@@H]1CC(=O)NCc2cccc(n2)C2=N[C@@](C)(CS2)C(=O)N[C@@H](C(C)C)C(=O)O1", "growth": "19.9% (inactive)"}
{"smiles": "COC(=O)[C@]12CC[C@@H](C)[C@H](C)[C@@H]1C1=CC[C@@H]3[C@@]4(C)C(C=O)=C[C@@](C)(COC(C)=O)[C@@H]4[C@H](O)C[C@@]3(C)[C@]1(C)CC2", "growth": "-24.7% (active)"}
{"smiles": "Cc1ccc(S(N)(=O)=O)cc1Cl", "growth": "79.8% (inactive)"}
{"smiles": "CCC1=C[C@@H]2CN(C1)Cc1c([nH]c3ccccc13)[C@@](C(=O)OC)(c1cc3c(cc1OC)N(C=O)[C@H]1[C@@](O)(C(=O)OC)[C@H](OC(C)=O)[C@]4(CC)[C@@H]5C[C@@H]5CN5CC[C@]31[C@@H]54)C2", "growth": "-19.4% (active)"}
{"smiles": "O=C1C(SCCO)=C(SCCO)C(=O)N1c1ccc(-c2ccccc2)cc1", "growth": "-44.2% (active)"}
{"smiles": "O=C1c2cccc3cccc(c23)C(=O)N1Nc1nc(NC2CCCCC2)nc(N2CCOCC2)n1", "growth": "101% (inactive)"}
{"smiles": "CC1(C)NCCC[C@]2(C)[C@H]3CC[C@@H]4[C@H]5[C@H](C(=O)/C=C/c6ccccn6)CC[C@]5(CO)CC[C@@]4(C)[C@]3(C)CC[C@@H]12", "growth": "-31.8% (active)"}
{"smiles": "CCCN1CCN(c2ccc3nc(-c4ccc5nc(-c6ccc(C(F)(F)F)cc6)[nH]c5c4)[nH]c3c2)CC1", "growth": "-40.7% (active)"}
{"smiles": "O[C@@H]1Cc2ccc3ccccc3c2N[C@H](c2ccoc2)C1", "growth": "105% (inactive)"}
{"smiles": "CNC(=O)CN1CCC(Oc2cc3c(Nc4cccc(Cl)c4F)ncnc3cc2OC)CC1", "growth": "86.9% (inactive)"}
{"smiles": "C=C1c2nc3ccccc3n2C=C(c2ccc(OC)cc2)N1Cc1ccccc1", "growth": "80% (inactive)"}
{"smiles": "N#Cc1c(NC(=O)c2cccc(Br)c2)sc2c1CCCC2", "growth": "62.4% (inactive)"}
{"smiles": "O=C1CCC(NC(=S)Nc2ccccc2)N1", "note": "(stereo not given)", "growth": "99.2% (inactive)"}
{"smiles": "O=C1/C(=C/c2ccc(Cl)cc2)SC(=S)N1CCc1ccc(O)cc1", "growth": "76.6% (inactive)"}
{"smiles": "CCOC(=O)c1c(C)oc2ncnc(N3CCN(C(=S)Nc4ccccc4)CC3)c12", "growth": "94.7% (inactive)"}
{"smiles": "N#CCCN(NC(=O)OCc1ccccc1)C(=O)OCc1ccccc1", "growth": "115% (inactive)"}
{"smiles": "Fc1ccc(N/N=C/c2ccc(-n3cccn3)cc2)cc1", "growth": "118% (inactive)"}
{"smiles": "COc1cc(-c2cncn2-c2ccc(-c3nc4ccc(F)cc4s3)cc2)ccc1F", "growth": "53.1% (inactive)"}
{"smiles": "Cc1nn(-c2cc(=O)[nH]c3ccc(Cl)cc23)c(N)c1C#N", "growth": "100% (inactive)"}
{"smiles": "CN(C)C(C(N)=O)c1ccc(Cl)cc1", "note": "(stereo not given)", "growth": "89.6% (inactive)"}
{"smiles": "CN(CCNCc1ccccn1)CCNCc1ccccn1", "growth": "6% (active)"}
{"smiles": "c1cc2ccc1CNCCN1CCNCc3ccc(cc3)Oc3ccc(cc3)CNCCN(CCNCc3ccc(cc3)O2)CCNCc2ccc(cc2)Oc2ccc(cc2)CNCC1", "growth": "-57.4% (active)"}
{"smiles": "CCOC(=O)c1cc(C)[nH]c(=O)c1C#N", "growth": "121% (inactive)"}
{"smiles": "O=c1cc(-c2ccccc2)oc2cc(OCc3cn(Cc4ccc(F)cc4)nn3)cc(OCc3cn(Cc4ccc(F)cc4)nn3)c12", "growth": "98% (inactive)"}
{"smiles": "Fc1cccc(CNc2c3ccccc3nc3ccccc23)c1F", "growth": "76% (inactive)"}
{"smiles": "Cc1ccccc1COc1ccc(-c2onc(C)c2-c2ccc(Cl)cc2)cc1", "growth": "17.7% (inactive)"}
{"smiles": "Oc1cccc(Nc2nccc(-c3ccc4ccccc4c3)n2)c1", "growth": "0.229% (active)"}
{"smiles": "Cc1ccccc1C1=N[C@@H](Cc2ccccc2)C(=O)c2c(nc3ccccn23)N1", "growth": "125% (inactive)"}
{"smiles": "CC(=O)C1CCC2C3CC=C4CC(SC(=N)N)CCC4(C)C3CCC12C", "note": "(stereo not given)", "growth": "-17.6% (active)"}
{"smiles": "N#CC1=C(N)Oc2c(sc3c(Br)cccc23)C1c1ccc(Cl)cc1", "note": "(stereo not given)", "growth": "-7.34% (active)"}
{"smiles": "N/C(=C\\C(=O)n1nc(-c2ccccc2)cc1N)c1ccccc1", "growth": "1.71% (active)"}
{"smiles": "N#Cc1cccc(F)c1", "growth": "76.2% (inactive)"}
{"smiles": "O=c1ssc(Cl)c1-c1ccccc1", "growth": "48% (inactive)"}
{"smiles": "Cc1nn(-c2nc3ccccc3[nH]2)c2c1C(c1ccc(OCC(N)=O)cc1)CC(=O)N2", "note": "(stereo not given)", "growth": "113% (inactive)"}
